# PAX8 reporter – inhibitors of PAX8-driven TPO luciferase reporter, primary screen, RMG-I cells, single concentration. AID 652154, 2013. 360,000 compounds, 1.2% hits. SteadyGlo, 24 h. inhibition, % at 12.6 µM;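 active = mean replicate inhibition at least 60% with every replicate also reaching 60%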;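 note: luciferase light reporting Pax8 driven TPO promoter activity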
# TRPM1 prom inh – inhibitors of MITF-dependent TRPM1 promoter reporter, primary screen, cell-based, SK-MEL-5, single point, luciferase; SK-MEL-5 TRPM1 promoter luciferase, 24 h; inhibition, % at 12.5 µM; 330,000 compounds, 0.83% hits;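 active = mean inhibition across replicates of 60% or more, whatever share of single replicates reaches that level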
# Peg3 prom inh – Peg3 promoter-driven luciferase inhibitors, primary screen, cell-based, HeLa, luciferase luminescence; inhibition, % at 20 µM; AID 588405, 2011; HeLa PEG-Prom luciferase reporter, overnight; 360,000 compounds, 1.7% hits;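 active = inhibition of at least 50% at 20 µM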
# Shn3 inh set2 – reduction of Shn3 3'UTR firefly luciferase signal, primary screen, Schnurri-3 inhibitor project, cell-based, Clone20 osteoblasts, set 2; Clone20 osteoblast Shn3 3'UTR firefly luciferase, 24 h; inhibition, % at 12.5 µM; 360,000 compounds, 0.52% hits; AID 588674, 2011;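 active = mean inhibition of at least 75% with every replicate also reaching 75%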
# ABHD5 PLIN5 PPI – ABHD5-PLIN5 interaction inhibitors, primary screen, cell lysate, split luciferase complementation, luminescence | AID 602281, 2012 | Perilipin-5 (Homo sapiens) + 1-acylglycerol-3-phosphate O-acyltransferase ABHD5 (Homo … | 360,000 compounds, 0.78% hits | inhibition, % at 4 µM | Split G. princeps luciferase complementation, 4 h;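 active = inhibition above the mean inhibition across every tested compound plus 3 SD, cut at about 22% in these data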
# Target sequence (Q00G26 whole entry, looked up): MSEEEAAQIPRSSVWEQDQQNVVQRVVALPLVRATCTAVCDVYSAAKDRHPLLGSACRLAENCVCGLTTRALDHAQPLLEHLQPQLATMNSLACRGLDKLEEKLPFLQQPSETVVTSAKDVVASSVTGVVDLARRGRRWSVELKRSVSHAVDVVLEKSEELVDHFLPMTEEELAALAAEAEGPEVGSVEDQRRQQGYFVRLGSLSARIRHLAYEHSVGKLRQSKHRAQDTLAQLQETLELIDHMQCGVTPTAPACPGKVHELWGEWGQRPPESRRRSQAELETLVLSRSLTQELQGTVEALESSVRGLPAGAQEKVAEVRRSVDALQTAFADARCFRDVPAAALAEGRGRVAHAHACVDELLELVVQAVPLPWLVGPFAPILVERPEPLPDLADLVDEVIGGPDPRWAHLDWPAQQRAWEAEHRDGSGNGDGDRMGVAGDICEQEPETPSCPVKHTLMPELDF
# Target sequence (Q8WTS1 whole entry, looked up): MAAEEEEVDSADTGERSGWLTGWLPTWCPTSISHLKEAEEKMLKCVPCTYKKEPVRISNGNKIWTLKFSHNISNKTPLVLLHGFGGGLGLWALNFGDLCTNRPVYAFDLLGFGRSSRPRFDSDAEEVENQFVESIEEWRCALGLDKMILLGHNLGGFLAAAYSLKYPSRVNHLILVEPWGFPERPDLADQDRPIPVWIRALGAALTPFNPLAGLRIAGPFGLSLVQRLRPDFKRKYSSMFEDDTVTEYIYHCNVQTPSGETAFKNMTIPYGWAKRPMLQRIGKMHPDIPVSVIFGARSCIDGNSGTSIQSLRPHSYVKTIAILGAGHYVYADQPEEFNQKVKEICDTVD
# EWS-Fli inh – EWS/Fli-driven NR0B1 reporter inhibitors, primary screen, A673 cells, NR0B1 luciferase, luminescence, MLPCN library. viability-normalised. inhibition, % at 12.6 µM. 350,000 compounds, 0.67% hits;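 active = mean inhibition of at least 50% after viability correction, with every replicate also passing that limit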;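 note: firefly luciferase signal divided by Alamar Blue viability fluorescence both relative to DMSO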
# DNA binder FP – DNA binders by acridine orange displacement, dose response, counter-screen for EWS/Fli inhibitor project, biochemical, fluorescence polarization, cherry-pick; shares compounds with EWS-Fli inh; 640 compounds, 2% hits; AID 720586, 2013; salmon sperm DNA acridine orange fluorescence polarization; AC35, µM (top dose mostly 68 µM);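 active = fitted curve reaches a 35% signal fall AC35 below twice the sample's top valid tested dose, actives reach about 48 µM in these data; inactive = the rest, including activity in the rising direction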;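 note: lower polarization ratio signals compound binding to DNA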
# Hits are given with their value; - = inactive; ? = inconclusive; . = not tested or not shown. This is a sample that favours compounds with a hit; in the whole collection about 3% have one here.
SMILES,PAX8 reporter,TRPM1 prom inh,Peg3 prom inh,Shn3 inh set2,ABHD5 PLIN5 PPI,EWS-Fli inh,DNA binder FP
CCCCCCCC/C=C\CCCCCCCC(=O)NCCO,-,-,-,-,-,-,.
O=C1OC(c2ccc(O)cc2)(c2ccc(O)cc2)c2ccccc21,-,-,-,-,-,-,.
CCCC[C@@H]1Cc2[nH][nH]c(=O)c2[C@H](c2ccc3ccccc3c2)O1,-,.,.,.,-,52,-
Cc1cc(C(=O)Nc2ccc3c(c2)C(=O)N(C)[C@@H]2CC[C@@H](CC(=O)NCc4ccc(-c5ccccc5)cc4)O[C@H]2CO3)no1,-,.,.,.,.,66.1,-
CC1C(=O)N(Cc2cn(CCC3OCCCO3)nn2)CCS(=O)(=O)N1Cc1ccc(-c2ccc(F)cc2)cc1 (stereo not given),-,.,-,-,-,-,.
Cc1ccc(S(=O)(=O)NCC[C@@H]2CC[C@@H](NC(=O)CC3CC3)[C@H](CO)O2)cc1,-,.,.,.,.,-,.
CC(C)c1ccccc1NC(=O)COC(=O)CCN1C(=O)/C(=C\C=C\c2ccccc2)SC1=S,-,62.9,-,-,-,62.1,-
COc1cc(-c2coc3c(C(=O)NCc4ccc(C(F)(F)F)cc4)cccc23)ccc1O,-,.,-,-,-,62,-
N#C[C@H]1[C@H](c2ccc(-c3ccccc3F)cc2)[C@@H](CO)N1C(=O)c1ccccn1,-,.,.,.,.,57,-
CCCCCCCN(c1ccccc1)[C@@H]1C[C@H]2CCCC(=O)N3CC[C@@H](C1)[C@@H]23,-,-,86.7,?,-,62.4,-
Cc1ccc2nc(-c3ccccc3)nn2c1,.,-,-,-,-,72,-
COc1ccc2cc(C(N)=O)/c(=N\NC(=O)c3ccccc3)oc2c1,-,-,-,-,-,71,-
CC(NC(=O)c1ccco1)c1nc(-c2ccc(C(C)(C)C)cc2)no1 (stereo not given),-,-,-,-,-,77.7,-
C[C@H]1CN([C@@H](C)CO)C(=O)c2cc(NS(=O)(=O)c3ccc(Cl)cc3)ccc2O[C@H]1CN(C)Cc1ccc(C(=O)Nc2ccccc2N)cc1,-,.,.,.,.,61,-
COc1cc(Br)c(/C=C/c2ccc3cccc(O)c3n2)cc1OC,-,-,-,-,-,-,.
CN1CCN(C(=O)C[C@@H]2CC[C@@H]3[C@H](COC[C@@H](O)CN3CC3CCCC3)O2)CC1,-,.,.,.,.,.,.
C[C@H]1CN([C@@H](C)CO)C(=O)c2cc(N(C)C)ccc2O[C@H]1CN(C)Cc1ccc(C(=O)Nc2ccccc2N)cc1,-,.,.,.,.,60.8,-
COc1ccc(S(=O)(=O)Nc2ccc3c(c2)C(=O)N([C@H](C)CO)C[C@@H](C)[C@@H](CN(C)Cc2ccc(C(=O)Nc4ccccc4N)cc2)O3)cc1,.,.,.,.,.,56,-
CC(=O)Nc1ccc(N(C(=O)CNC(=O)c2cccs2)C(C(=O)NCC2CCCO2)c2ccccc2)cc1 (stereo not given),-,-,-,-,-,-,.
C[C@@H]1CN([C@H](C)CO)C(=O)c2cc(NC(=O)Nc3ccccc3)ccc2O[C@@H]1CN(C)Cc1ccc(C(=O)Nc2ccccc2N)cc1,-,.,.,.,.,55.2,-
C=CCOc1ccc(/C=C\c2nc(O)c([N+](=O)[O-])c(=O)[nH]2)cc1OC,.,-,-,-,-,.,.
CC1=NN(c2ccc(C)cc2)C(=O)/C1=C\C=C\c1ccccc1,-,-,-,-,-,60.8,-
Cc1cc(C(=O)NNC(=O)c2ccc(S(=O)(=O)N(C)C)cc2)c(C)o1,-,-,-,-,-,74.5,-
C[C@@H]1CN([C@@H](C)CO)C(=O)Cc2cc(NC(=O)C3CCCCC3)ccc2O[C@H]1CN(C)Cc1ccc(C(=O)Nc2ccccc2N)cc1,.,.,.,.,.,52.4,-
N#C/C(=N\Nc1cccc(Cl)c1)C(=O)c1ccccc1,.,-,-,-,-,.,.
SMILES,PAX8 reporter,TRPM1 prom inh,Peg3 prom inh,Shn3 inh set2,ABHD5 PLIN5 PPI,EWS-Fli inh,DNA binder FP
O=C(CSc1n[nH]c(-c2ccccn2)n1)Nc1ccc(F)cc1,-,-,-,-,-,-,.
C=CC[C@]12N=C(c3ccc(OCCCO)cc3)O[C@H]1c1ccccc1CN(Cc1ccccc1)C2=O,-,.,.,.,.,-,.
C[C@@H]1CN([C@@H](C)CO)C(=O)c2cc(N(C)C)ccc2O[C@H]1CN(C)Cc1ccc(C(=O)Nc2ccccc2N)cc1,-,.,.,.,.,63.3,-
CCCNC(=O)N1[C@H](C#N)[C@H](c2ccc(C#Cc3cccc(F)c3)cc2)[C@H]1CO,-,.,.,.,.,61,-
COc1ccc(/C=C2\SC(=O)N(CCCC(=O)Nc3cc(Cl)ccc3C(=O)O)C2=O)cc1,-,89,76,-,-,85,-
N#C[C@H]1[C@H](c2ccc(C#Cc3ccccc3F)cc2)[C@@H](CO)N1C(=O)C1CCCCC1,-,.,.,.,.,66,-
O=C1c2ccccc2C(=O)N1CCCCNc1ccccc1,-,-,-,-,-,57,-
C[C@@H]1CCCCO[C@@H](CN(C)S(=O)(=O)c2ccc(F)cc2)[C@@H](C)CN([C@H](C)CO)C(=O)c2cc(NS(=O)(=O)c3ccc(Cl)cc3)ccc2O1,-,.,.,.,.,-,.
CNC[C@H]1Oc2ccc(NS(=O)(=O)c3cccs3)cc2C(=O)N([C@H](C)CO)C[C@H]1C,.,.,.,.,.,-,.
C[C@@H](O)C#Cc1ccc2c(c1)O[C@@H](CN(C)CC1CC1)[C@@H](C)CN([C@@H](C)CO)S2(=O)=O,.,.,.,.,.,-,.
COC(=O)c1ccccc1-c1c2ccc(=N)cc-2oc2cc(N)ccc12,96,-,-,-,-,86,<0.03µM
COc1cc(C2c3cc4c(cc3OC(N3CCOCC3)C2C)OCO4)cc(OC)c1OC(C)=O (stereo not given),-,-,-,-,-,-,.
Cc1noc(C)c1S(=O)(=O)Nc1ccc2c(c1)C(=O)N([C@H](C)CO)C[C@H](C)[C@H](CN(C)Cc1ccc(Cl)c(Cl)c1)OCCCC[C@@H](C)O2,-,.,.,.,.,-,.
COC(=O)C[C@H]1CC[C@@H]2[C@H](COc3ccc(NC(=O)Nc4cccc(Cl)c4)cc3C(=O)N2C)O1,-,.,.,.,.,60.2,-
CO[C@H]1CN(C)C(=O)c2ccc(NC(=O)c3nc4ccccc4s3)cc2OC[C@@H](C)NC[C@H]1C,.,.,.,.,.,-,.
COc1ccc(-c2nn(Cc3ccccc3)cc2C(=O)N2CCN(c3ccccn3)CC2)cc1OC,-,-,-,-,-,-,.
C[C@@H]1CN([C@H](C)CO)C(=O)c2cccc(NS(=O)(=O)c3cn(C)cn3)c2O[C@@H]1CN(C)Cc1ccncc1,-,.,.,.,.,-,.
O=C(Nc1ccc(F)cc1)N1CC(=O)N2[C@H](CO)[C@H](c3ccc(C#Cc4ccc(F)cc4)cc3)[C@H]2C1,-,.,.,.,.,-,.
COc1ccc(N(C)C(=O)c2ccc3c(c2)nnn3C)cc1,-,-,-,-,-,-,.
COc1ccc(CN(C)C[C@@H]2Oc3c(NC(=O)NC4CCCCC4)cccc3C(=O)N([C@H](C)CO)C[C@H]2C)cc1,-,.,.,.,.,-,.
CCCCCCCCCCCCCCCCCCNc1ccn(C2OC(COP(=O)(O)OCC3OC(n4cc(F)c(=O)[nH]c4=O)CC3O)C(O)C2O)c(=O)n1 (stereo not given),-,-,-,-,-,60.7,-
CC(=O)ON=C1C=CC(=C(C#N)c2ccccc2)C=C1,70.6,.,-,-,-,56.3,-
